In the library only some 3.5% were active in any assay of this set; here they are far more common.
GPR151 ag – human GPR151 activation. PathHunter beta-arrestin GPR151 cells, luminescence. AID 1508602. 1% of 650,000 active. activation, % at 11.2 µM; in the data active = activation above about 4.9%
Target sequence (Q8TDV0 whole entry, looked up): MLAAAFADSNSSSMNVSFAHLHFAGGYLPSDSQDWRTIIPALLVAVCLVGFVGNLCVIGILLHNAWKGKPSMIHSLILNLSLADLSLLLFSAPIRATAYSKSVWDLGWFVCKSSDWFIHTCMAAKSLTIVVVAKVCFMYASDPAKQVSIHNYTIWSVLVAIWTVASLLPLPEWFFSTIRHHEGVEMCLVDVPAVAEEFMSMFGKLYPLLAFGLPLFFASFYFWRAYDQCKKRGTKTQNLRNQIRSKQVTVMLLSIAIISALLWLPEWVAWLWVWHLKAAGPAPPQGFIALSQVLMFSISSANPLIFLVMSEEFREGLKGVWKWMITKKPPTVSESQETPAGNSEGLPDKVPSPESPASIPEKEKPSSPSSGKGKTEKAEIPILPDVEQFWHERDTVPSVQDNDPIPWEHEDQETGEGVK
MITF primary – blocks human microphthalmia-associated transcription factor; AlphaScreen MITF homodimerization, bead proximity signal; inhibition, % at 2.6 µM; 0.91% of 650,000 active; AID 1259374; in the data active = inhibition above about 50%
TEAD-YAP block – TEAD-YAP interaction inhibition; AID 1259422; HEK-TIYL cells, TEAD-Gal4/YAP UAS-luciferase luminescence; inhibition, % at 9.12 µM; 1.4% of 640,000 active; in the data active = inhibition above about 32%
FBW7 activator – activators of human E3 ligase FBW7. Q969H0. 0.13% of 650,000 active. normalized activity (activation), % at 26.1 µM. AlphaScreen FBW7–phospho-cyclin E peptide binding, activator screen; in the data active = normalized activity above about 1.9%;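 note: purified mutant Fbw7 with reduced substrate affinity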
GPR151 conf act – human GPR151 activation, confirmation screen; shares compounds with GPR151 ag; 6,700 tested, under 10 active; activation, % at 11.2 µM; GPR151 PathHunter beta-arrestin cells, luminescence, 90 min; % of EA-reagent control over plate median; AID 1508609;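 active = mean percent activation across replicates above the confirmation screen cutoff of 4.91%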
GPR119 ag – GPR119 activation, counter-screen for GPR151 activators; shares compounds with GPR151 ag; GPR119 PathHunter beta-arrestin cells, luminescence, 90 min; 0 = compound-well median, 100 = enzyme-acceptor control; activation, % at 11.2 µM; 0.3% of 6,700 active; AID 1508611;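 active = mean percent activation in the counterscreen above 29.09%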;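 note: counterscreen on off-target GPR119 to flag nonselective hits from the GPR151 activator screen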
A number is an active result; i = inactive; nt = not tested or not shown; ! = repeats disagree.

SMILES	GPR151 ag	MITF primary	TEAD-YAP block	FBW7 activator	GPR151 conf act	GPR119 ag
Clc1ccc(-c2cnc3ccc(NCc4ccc5c(c4)OCO5)nn23)cc1	i	i	i	i	nt	nt
NC(=O)c1ccc(N2CCCCC2)c([N+](=O)[O-])c1	i	i	i	i	nt	nt
COC(=O)c1ccccc1NC(=O)CN(c1ccc(Cl)c(Cl)c1)S(C)(=O)=O	i	i	i	i	nt	nt
Cn1cnc([N+](=O)[O-])c1NCCO	i	i	i	i	nt	nt
C[C@H]1C(=O)N2CCN(CCc3ccccc3)C[C@@H]2C(=O)N1C	i	i	i	i	nt	nt
CSc1nc(C)c2c(n1)OC(CBr)C2 (stereo not given)	5.0	i	i	i	i	i
CCCCCn1c(SCc2ccncc2)nc2cc(C(=O)NCc3cccc(Cl)c3)ccc2c1=O	5.1	i	i	i	i	i
O=C1N[C@@H](Cc2c[nH]c3ccccc23)C(=O)N2CCN(C(=O)Oc3ccc(Cl)cc3)C[C@H]12	i	i	i	i	nt	nt
COCCCn1c(-c2ccc(C(C)(C)C)cc2)n[nH]c1=S	12	i	i	i	i	i
CCOc1cc(/C=c2/sc3nc4ccccc4n3c2=O)cc(I)c1O	5.1	i	i	i	i	i
CCOc1ccc(-c2nnn(CC(C)=O)n2)cc1	10.0	i	i	i	i	i
N#Cc1ccc(NC(=O)COC(=O)C2COc3ccccc3O2)cc1 (stereo not given)	7.8	i	i	i	i	i
CCOC(=O)c1oc2ccccc2c1NC(=O)c1ccccc1C	i	i	i	i	nt	nt
COc1ccc(C2C(=O)N(C3CCCCC3)CC(=O)N2Cc2ccc3c(c2)OCO3)cc1OC (stereo not given)	i	i	i	i	nt	nt
COc1ccc(NC(=O)CNCCN2CCCCC2)cc1	i	i	i	i	nt	nt
O=C(Nc1nc2ccccc2[nH]1)c1ccc(Br)cc1	8.0	i	i	i	i	i
O=C(O)CN=C1NC2(CCCC2)Cc2ccccc21	i	i	i	i	nt	nt
CN1C(=O)C(O)(CC(=O)c2cccs2)c2cc([N+](=O)[O-])ccc21 (stereo not given)	i	i	i	i	nt	nt
O=C(NCCc1ccccc1)C(=O)NCC1CCCN1S(=O)(=O)c1cccs1 (stereo not given)	7.3	i	i	i	i	i
NS(=O)(=O)c1ccc(NS(=O)(=O)c2ccc(F)cc2)cc1	i	i	i	i	nt	nt
CCOC(=O)CNC(=O)c1ccc(OC)c(Br)c1	5.6	i	i	i	i	i
O=C(O)c1ccc(NC(=O)c2cccc(S(=O)(=O)Nc3cccc(F)c3)c2)cc1	8.7	i	i	i	i	i
COc1cc(C(=O)N2CCN(C3CCCC3)CC2)cc(OC)c1OC	i	i	i	i	nt	nt
CCCOc1ccc(/C=C2/C(=O)ON=C2C)cc1OCC	i	i	i	i	nt	nt
CC(C)N(CCNc1nc(Nc2ccc(N3CCOCC3)cc2)nc2c1ncn2C(C)C)C(C)C	i	i	i	i	nt	nt
SMILES	GPR151 ag	MITF primary	TEAD-YAP block	FBW7 activator	GPR151 conf act	GPR119 ag
O=c1nc(N/N=C/c2ccc(O)cc2)cn[nH]1	i	i	i	i	nt	nt
COc1ccc2c(c1OC)C(=O)N(c1ccc(C(C)=O)cc1)C2	i	i	i	i	nt	nt
COc1ccc(N2CCN(CCCn3c(=S)[nH]c4cc5c(cc4c3=O)OCO5)CC2)cc1	i	i	i	i	nt	nt
Cc1ccc2nc(Cl)c3cc(C(=O)N4CCN(C)CC4)sc3c2c1	i	i	i	i	nt	nt
COC(=O)C1=C(C)Nc2ncnn2C1c1cc(Br)c(O)c(OC)c1 (stereo not given)	i	i	i	i	nt	nt
CN(C)S(=O)(=O)c1ccc(C(=O)CSc2n[nH]c(N)n2)cc1	9.6	i	i	i	i	i
COc1ccc(Br)cc1S(=O)(=O)N1CCN(c2ccc(N3CCCC3)nn2)CC1	7.7	i	i	i	i	i
COc1ccccc1C(=O)N/N=C/c1cccc(Cl)c1	i	i	i	i	nt	nt
Cc1noc(/C=C/c2cccs2)c1S(=O)(=O)N1CCCC(C(=O)N2CCCC2)C1 (stereo not given)	i	i	i	i	nt	nt
Cc1ccc(S(=O)(=O)N2CCCC2CNC(=O)C(=O)NCCO)cc1 (stereo not given)	i	i	i	i	nt	nt
Cc1cc2nc3c(=O)n(C4CCCCCC4)c(=O)[nH]c3nc2cc1N	5.1	i	i	i	i	i
CCC(=O)Nc1nn2c(CC(C)C)nnc2s1	5.0	i	i	i	i	i
COc1cccc(CNC(=O)c2cc3ccc(-c4ccncc4)nc3[nH]2)c1	5.2	i	i	i	i	i
O=[N+]([O-])c1ccc(Oc2ccc(S(=O)(=O)Nc3ccc(F)cc3)cc2)cc1	7.5	i	36	i	i	i
Nc1cc2c(cc1C(=O)c1cccc(Br)c1)OCCO2	5.4	i	i	i	i	i
O=C(COc1ccccc1Br)NN=C1CCCCC1	9.7	i	i	i	i	i
O=C1NCCN(Cc2cccc(Oc3ccccc3)c2)C1CC(=O)N1CCOCC1 (stereo not given)	i	i	i	i	nt	nt
Ic1cccc(-c2nc(-c3ccccn3)no2)c1	i	i	i	i	nt	nt
O=C(CCOc1ccccc1)Nc1ccnn1C1CCN(C(=O)CCc2ccccc2)CC1	5.7	i	i	i	i	i
O=C(CSc1nc2ncccc2[nH]1)Nc1ccc(F)c(Cl)c1	7.2	i	i	i	i	i
CCCCn1c(C)nc2c(sc3nc4c(cc32)COC(C)(C)C4)c1=O	9.0	i	i	i	i	i
CSCCC(NC(=O)C1CCC(C)CC1)C(=O)NCc1ccccn1 (stereo not given)	5.0	i	i	i	i	i
CNC(=O)CC1C(=O)N(c2cccc(C(F)(F)F)c2)C(=S)N1CCc1ccc(OC)c(OC)c1 (stereo not given)	8.6	i	i	i	i	i
CN(C)CCCN1C(=O)CCn2c(-c3ccccc3)c(-c3ccccc3)c3cccc1c32	i	i	i	i	nt	nt
COc1cc2c(cc1OC)CN(Cc1cccc([N+](=O)[O-])c1)CC2	8.0	i	i	i	i	i
SMILES	GPR151 ag	MITF primary	TEAD-YAP block	FBW7 activator	GPR151 conf act	GPR119 ag
CC(C)OCCCNc1ncnc(N)c1[N+](=O)[O-]	7.7	i	40	i	i	i
CCCc1cc(N2CCC(C(N)=O)CC2)n2cnnc2n1	i	i	i	i	nt	nt
Cn1c(=O)c2cn(-c3ccccc3O)cc2n(C)c1=O	i	i	i	i	nt	nt
COc1ccc(OC(C)C(=O)Nc2cc(C)ccc2C)cc1 (stereo not given)	5.0	i	i	i	i	i
CC(C)OC(=O)CC(NC(=O)OC(C)(C)C)c1ccccc1 (stereo not given)	8.1	i	nt	i	i	i
CCOc1ccc(/C=C/c2c([N+](=O)[O-])c(=O)n(C)c(=O)n2C)cc1	i	i	i	i	nt	nt
COc1ccc(CCNC(=O)c2sc3nc(C)nc(N4CCCCC4)c3c2C)cc1OC	25	i	i	i	i	i

High-throughput results: PubChem BioAssay, The Scripps Research Institute Molecular Screening Center
